Bioassay records (PubChem)
The entries come from a sample that favours hits as a whole.
Cycloheximide cs – counter-screen for Shiga toxin inhibitors: cycloheximide protein synthesis inhibition | AID 2314 | actives 12% (n = 300,000) | cell reporter, cycloheximide protein synthesis inhibition counterscreen | max response, %; in the data active = max response mostly above about 13%, no sharp cut-off; inactive = mostly below about 14%; also: read at 38.3 µM for the half of the compounds with a filed dose; 0% is about no effect
LASV entry inh – Lassa virus entry inhibition; Lassa virus pseudotype entry inhibition, cell reporter; actives 1.2% (n = 300,000); AID 540256; Potency, µM (top dose mostly 37.9 µM), for the others: at the highest dose activity change, negative = inhibition, hits mostly inhibitors; calls by dose curve; tested in HEK293 cells; also: potency is read from the fitted curve at half-maximal effect; % is scaled to controls: 0 for no effect and ±100 for the full control effect; nearly all actives have a fitted effect of over 50% in size
Vaccinia Venus – inhibitors of vaccinia virus (Venus reporter); Vaccinia virus Venus reporter expression, fluorescence; Potency, µM (top dose mostly 36.5 µM), for inactives: top-dose activity change, negative = inhibition, usual class: inhibitors; actives 0.46% (n = 330,000); calls by dose curve; tested in A549 cells; also: potency is read from the fitted curve at half-maximal effect; % is scaled to controls: 0 for no effect and ±100 for the full control effect; nearly all actives have a fitted effect of over 30% in size
Shiga toxin inh – blocks Shiga toxin action in Vero cells. Vero cells, Shiga toxin protein synthesis inhibition reporter. inhibition, % at 38.7 µM. actives 9.2% (n = 290,000). AID 2315; in the data active = inhibition mostly above about 28%, no sharp cut-off; inactive = mostly below about 43%; also: 0% is about no effect
Vaccinia mCherry – vaccinia inhibition (mCherry reporter). Potency, µM (titrated, usually from 36.5 µM), for inactives: at the top dose activity change, negative = inhibition, hits mostly inhibitors. actives 0.63% (n = 310,000). Vaccinia virus mCherry reporter infection, fluorescence; calls by dose curve; tested in A549 cells; also: potency is read from the fitted curve at half-maximal effect; % is scaled to controls: 0 for no effect and ±100 for the full control effect; nearly all actives have a fitted effect of over 35% in size
Marburg entry inh – Marburg virus entry inhibition; Marburg virus pseudotyped entry inhibition, cell reporter; Potency, µM (doses to about 37.8 µM), inactives show at the highest dose activity change, negative = inhibition, most hits filed as inhibitors; actives 1.8% (n = 300,000); AID 540276; calls by dose curve; tested in HEK293 cells; also: potency is read from the fitted curve at half-maximal effect; % is scaled to controls: 0 for no effect and ±100 for the full control effect
Numbers without * were called inactive; [ ] = dose if it differs, or a comment.

For NCC12CC3CC(C1)CC(c1ccc(Cl)cc1)(C3)C2 the results were Cycloheximide cs -9.3, Vaccinia Venus 12.6µM*, Shiga toxin inh -23.6 and Vaccinia mCherry inconclusive.
For COc1cc(OC)c(NC(=O)C(=O)CC(=O)c2ccc(C)cc2C)cc1Cl the results were Cycloheximide cs -8.5, LASV entry inh 8.2µM*, Vaccinia Venus 2.0%, Shiga toxin inh -10.5, Vaccinia mCherry inconclusive and Marburg entry inh inconclusive.
O=c1c(Cl)c(N2CCCCC2)cnn1-c1nc2ccccc2[nH]1 was read as Cycloheximide cs 19.8*, LASV entry inh inconclusive, Shiga toxin inh 16.9 and Marburg entry inh inconclusive.
For c1ccc(CCNc2nc(-c3cccnc3)cs2)cc1 the results were Cycloheximide cs 61.8*, LASV entry inh -20.7%, Vaccinia Venus -4.8%, Shiga toxin inh 39.6*, Vaccinia mCherry -16.1% and Marburg entry inh 9.8%.
Screening CCOC(=O)c1sc(NC(=O)C2CCC2)cc1C returned Cycloheximide cs 27.7* and Shiga toxin inh 115.5*.
`CCn1cc(S(=O)(=O)c2ccc(C)cc2C)c(=O)c2cc(F)c(N3CCCC3)cc21` gave LASV entry inh -22.3%[46.1 µM], Vaccinia Venus -17.5% and Vaccinia mCherry -23.0%.
Screening O=C(NCCCN1CCCC1=O)c1cccnc1 returned Cycloheximide cs -1.1, LASV entry inh 1.6%, Shiga toxin inh -2.5 and Marburg entry inh 23.4%.
O=C(CSc1ccc(-c2cccs2)nn1)N1CCCCC1 was read as Cycloheximide cs 46.3*, LASV entry inh 19.4%, Vaccinia Venus -6.8%, Shiga toxin inh 52.0*, Vaccinia mCherry -11.8% and Marburg entry inh inconclusive.
Cc1cc(-c2cccc([N+](=O)[O-])c2)nc2ccccc12 was read as Cycloheximide cs 11.9, LASV entry inh inconclusive, Vaccinia Venus -1.7%, Shiga toxin inh -0.6, Vaccinia mCherry -17.0% and Marburg entry inh 16.8%.
Screening Cc1nc2ccccc2c(=O)n1-c1ccc(NC(=O)c2ccc([N+](=O)[O-])cc2)cc1 returned LASV entry inh 13.2%[46.1 µM], Vaccinia Venus -17.1% and Vaccinia mCherry -20.7%.
Screening Cc1ccc(S(=O)(=O)Nc2nc(-c3ccc(F)cc3)cs2)cc1 returned Cycloheximide cs 13.3*, LASV entry inh inconclusive, Vaccinia Venus -1.7%, Shiga toxin inh -0.5, Vaccinia mCherry 6.7% and Marburg entry inh 3.9%[46.1 µM].
COc1cc(C=NNc2ncnc3c2cnn3-c2ccccc2)ccc1O was read as LASV entry inh 15.8µM*.
For CCn1cc(C(=O)NCCCO)c(=O)c2cc(F)c(N3CCN(C)CC3)cc21 the results were Cycloheximide cs -5.2 and Shiga toxin inh -5.2.
O=C(/C=C/c1ccccc1)NC(=S)NNC(=O)c1cccnc1 was read as Cycloheximide cs -3.5, LASV entry inh 21.3%, Shiga toxin inh -5.9 and Marburg entry inh 6.9%.
For O=C(Nc1c(F)cc(F)cc1Br)c1cc(-c2ccccc2)on1 the results were Cycloheximide cs 15.9*.
For CS(=O)(=O)N1N=C(c2ccc(Cl)cc2)CC1c1cccs1 (stereo unspecified) the results were Cycloheximide cs 35.0*, LASV entry inh -3.0%, Shiga toxin inh 34.7 and Marburg entry inh -16.2%.
`CCN1C(=O)c2cccc3c(NC(=O)c4ccc5c(c4)OCCO5)ccc1c23` gave Cycloheximide cs 13.3*, LASV entry inh -31.1%, Vaccinia Venus -10.5%, Shiga toxin inh 9.6, Vaccinia mCherry -2.3% and Marburg entry inh 10.3%.
`O=C(NC12CC3CC(CC(C3)C1)C2)c1ccc(-c2ccccc2Cl)o1` gave Cycloheximide cs 43.6*, LASV entry inh inconclusive, Vaccinia Venus -21.2%, Shiga toxin inh 161.4* and Marburg entry inh inconclusive.
CN1c2ccccc2C(C)(C)[C@]12C=Cc1cc(O)ccc1O2 was read as Cycloheximide cs 38.0*, LASV entry inh -15.9%, Vaccinia Venus 65.0%, Shiga toxin inh 57.9 and Marburg entry inh inconclusive.
For CN1C(C(=O)Nc2cccc(O)c2)=CC(c2ccco2)=NS1(=O)=O the results were Cycloheximide cs 10.4*, LASV entry inh -6.3%[46.1 µM], Vaccinia Venus -6.2%, Shiga toxin inh 7.8, Vaccinia mCherry -16.2% and Marburg entry inh inconclusive.
Screening CN=c1c([N+](=O)[O-])nn(-c2ccc3c(c2)OCCO3)n1O returned Cycloheximide cs 31.8*, Vaccinia Venus inconclusive, Shiga toxin inh 60.8* and Vaccinia mCherry 12.6µM*.
For Cn1ccnc1SCC(=O)Nc1cccc(S(=O)(=O)N2CCCCCC2)c1 the results were Cycloheximide cs 1.6, LASV entry inh inconclusive, Vaccinia Venus -5.9%, Shiga toxin inh -5.1, Vaccinia mCherry -4.5% and Marburg entry inh inconclusive.
`CCOc1ccc(NC(=O)c2nccnc2CO)cc1` gave Cycloheximide cs 45.6*, LASV entry inh -13.8%, Shiga toxin inh 93.0* and Marburg entry inh -2.1%.
`CC1CCN(C(=O)COC(=O)c2ccc(Br)o2)CC1` gave Cycloheximide cs 66.6*, LASV entry inh inconclusive, Vaccinia Venus -3.5%, Shiga toxin inh 93.8*, Vaccinia mCherry -12.2% and Marburg entry inh 9.8%.
For CSc1ncc(-c2ccccc2)cn1 the results were Cycloheximide cs 47.3*, LASV entry inh 15.8%[46.1 µM], Vaccinia Venus -9.9%, Shiga toxin inh 76.8, Vaccinia mCherry inactive and Marburg entry inh 0.4%[46.1 µM].
O=C(Nc1ccccc1Oc1ccccc1)c1ccc(Br)o1 was read as Cycloheximide cs -1.3, LASV entry inh inconclusive, Vaccinia Venus -13.8%, Shiga toxin inh -12.5, Vaccinia mCherry -7.5%[1.46 µM] and Marburg entry inh inconclusive.
C=CCN(CC=C)C(=O)CCc1nnc(CCc2c[nH]c3ccccc23)o1 was read as Cycloheximide cs 21.0*, LASV entry inh -20.7%, Vaccinia Venus -26.0%, Shiga toxin inh 35.2, Vaccinia mCherry -25.5% and Marburg entry inh 1.8%[46.1 µM].
CCn1c(CC(=O)Nc2cccc(Cl)c2Cl)nnc1SCCOc1ccc(OC)cc1 was read as Cycloheximide cs -1.4, LASV entry inh 1.8%, Shiga toxin inh -8.0 and Marburg entry inh -0.9%.
`Cc1ccccc1CSc1nnc(-c2ccco2)n1Cc1ccco1` gave Cycloheximide cs -2.2, LASV entry inh -16.7%, Vaccinia Venus -19.9%, Shiga toxin inh 15.2, Vaccinia mCherry -24.4% and Marburg entry inh -3.1%.
For COc1ccc(NC(=O)C2=CC(c3ccc4c(c3)OCO4)=NS(=O)(=O)N2C)cc1OC the results were LASV entry inh 17.2%[46.1 µM], Vaccinia Venus -9.8%, Vaccinia mCherry 1.3% and Marburg entry inh 15.7%[46.1 µM].
